Drawing on PubChem BioAssay (NCI), this text covers growth for 40 compounds.

The panel holds about 83,000 compounds, 20% with a hit somewhere; the sample as a whole holds those more often.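 Single-dose data. Exposure time 48 hours. Values below 10 considered active.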 A number with no mark means an inactive call. Calls of active or inactive are those of the source.

This assay has as its system HL-60(TB) leukemia. The assay can be described thus: NCI-60 one-dose screen, 48 h (100 = growth as untreated, 0 = no growth, -100 = all killed). To be noted: 10 µM unless noted.
Consider `COc1ccc2c(c1OC)C(=O)O[C@H]2[C@H]1c2c(cc3c(c2OC)OCO3)CCN1C`, for which the growth is 31.9%.
Under `Cn1c(=O)c2[nH]c(SC/C(=N/O)c3ccc(Br)cc3)nc2n(C)c1=O` stands 99.5%; under `COc1cc2cc(Oc3ccc(NC(=O)c4ccc(Cl)c(C(F)(F)F)c4)cc3)c(C)nc2cc1OC`, 17.4%.
Then `N#Cc1c(NC(=O)NCc2ccccc2)sc2c1CCCCC2`, with -8.46% (active).
Then `COc1cc(-c2nc3sccn3c2-c2ccnc(NCCNS(=O)(=O)c3ccc(Cl)cc3)n2)ccc1F`, with 9.59% (active); and `O=C1CC[C@@H]2CCCC[C@@H]2C1`, with 110%.
Turning to `Cc1cc(Nc2nc(-c3cccnc3)nc3ccccc23)n[nH]1`, the growth is 53.4%.
Under `Cc1ccc(/C=C2\CN(C(=O)C(Cl)Cl)C/C(=C\c3ccc(C)cc3)C2=O)cc1` stands -21% (active); under `Cc1cc(C2(c3ccc(O)c(C)c3)OS(=O)(=O)c3ccccc32)ccc1O`, 79%; under `O=S(=O)(NCCCNc1nccc(-c2c(-c3ccc(F)c(O)c3)nc3sccn23)n1)c1ccc(Cl)cc1`, 83.1%.
Then `Oc1c(CN2CCC(N3CCOCC3)CC2)cc(Cc2cc(CN3CCC(N4CCOCC4)CC3)c(O)c3ncccc23)c2cccnc12`, with -5.88% (active).
Under `OC(CSc1ccccc1)CN1CCN(c2cccc(Cl)c2)CC1` (stereo not given) stands 85.7%; under `COc1ccc(/C(=C/c2cc(OC)c(OC)c(OC)c2)[N+](=O)[O-])cc1`, -26.4% (active).
As to `O=C1C(Cl)=C(NCCCCCCNC2=C(Cl)C(=O)c3ccccc3C2=O)C(=O)c2ccccc21`, the growth is 55.7%.
For `O=C(COc1cccc(/C=C2/Oc3ccccc3C2=O)c1)Nc1nccs1`, the growth was -72.9% (active).
Then `Nc1n[nH]c2cccc(C#Cc3cccc(C(=O)Nc4cccc(C(F)(F)F)c4)c3)c12`, with 30.4%; and `COc1ccc(C2CC(c3ccccc3)=NN2C(=O)c2cc(OC)c(OC)c(OC)c2)cc1O` (stereo not given), with -29.3% (active); and `COc1cc(C2=Nc3c/c(=C\c4c(O)[nH]c5ccc(Cl)cc45)ccc3=N2)cc(OC)c1OC`, with 11.8%.
Then `COc1ccc(Nc2nc(N)nc3c(=O)[nH]ccc23)cc1`, with 96.1%.
Then `CC(C)=CCC[C@](C)(O)[C@H]1CC[C@]2(C)[C@@H]1CC[C@@H]1[C@@]3(C)C/C(=C/c4ccc(Br)cc4)C(=O)C(C)(C)[C@@H]3CC[C@]12C`, with 92.9%; and `CSc1nc2c(c(=O)n1C)N=C1c3ccccc3C(=O)C1C(c1ccccc1)N2` (stereo not given), with 84.5%.
For `Cc1cc(-c2ccccc2)on1`, the growth was 89.2%.
Then `N#C/C(=C\c1ccc(-c2cccc(C(F)(F)F)c2)o1)c1ccccc1`, with 96.2%; and `O=C1C=CC2(O)OC/C(=C\c3ccccc3)C(O)=C2C1=O` (stereo not given), with 4.63% (active); and `C[C@H]1C[C@@H](n2cnc3c(N)nccc32)[C@H](O)[C@@H]1O`, with 80.5%.
Then `CN(C)CCC=C1c2ccccc2C(C)(C)c2ccccc21`, with 85.5%; and `Nc1ncc(-c2ccc3ncnc(N4CCc5ccc(Cl)cc54)c3c2)cn1`, with -51.1% (active).
Under `O=C1CCC2=C3C4CCCCC4C(=O)C4CCCC(OC2C1)C34` (stereo not given) stands -17.1% (active); under `Nc1ncnc2[nH]ncc12`, 3.02% (active).
Regarding `CCCCCCCCCCCCCCCCCC1=NC(C)(C)CN1CC(C)O` (stereo not given), the growth was 61%.
Under `CCCNNC(=O)/C=C/c1ccc(CNCCc2c(C)[nH]c3ccccc23)cc1` stands 33.3% [2.5 µM]; under `CCOC(=O)c1c(C)oc2ncnc(N3CCN(C(=O)COc4ccc(SC)cc4)CC3)c12`, 97.2%; under `CCC(=O)OC1CCC2C3CCC(=O)OC3C(C)(CCC(=O)O)CC12C` (stereo not given), -23.2% (active).
Then `CC1(C)Nc2cccc3c(N=Nc4ccc(N=Nc5ccccc5)c5ccccc45)ccc(c23)N1`, with 86.1%; and `COC(=O)Nc1cccc(Cl)c1OC`, with 103%.
Then `CNC(=O)c1cc(Oc2ccc3nc(Nc4cc(Cl)cc(Cl)c4)ccc3c2)ccn1`, with 47.6%; and `CCOC(=O)C(C)C(C)(O)c1ccccc1` (stereo not given), with 99.2%.
Turning to `O=C1NC(=O)C(=Cc2cn(Cc3ccccn3)c3ccccc23)C(=O)N1`, the growth was 101%.
Under `COc1ccc(C2=NN(C(=O)COc3ccc(Cl)cc3)C(O)(c3cc(F)c(Cl)cc3Cl)C2)cc1OC` (stereo not given) stands -42.2% (active); under `CN(C)[C@@H]1C(=O)C(C(=O)NCc2nc3[nH]cnc(=S)c3[nH]2)=C(O)[C@@]2(O)C(=O)C3=C(O)c4c(O)cccc4[C@@](C)(O)[C@H]3C[C@@H]12`, 4.14% (active).
